Compound activity (PubChem BioAssay)
Most compounds without a hit are left out; they make up all but 3.9% or so of the library.
ATXN2 expr inh: inhibitors of ATXN2 expression; Potency, µM (top dose mostly 57 µM), hits mostly inhibitors; 360,000 tested, 0.72% active; AID 1745845; HEK-293 ATXN2-luciferase reporter, luminescence, 24 h; note: nearly all actives have a fitted effect of over 55% in size
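qHTS (up to 57 uM final) was run with 24 h compound exposure of reporter cells at 37 °C. Each well was multiplexed: SteadyGlo luminescence measured ATXN2-luciferase expression after a fluorogenic Gly-Phe-AFC viability readout (25 uM final).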
HepG2 tox-1: HepG2 cytotoxicity, counter-screen for TGF-b inhibitors | HepG2 CAGA-GFP viability, ATP luminescence, 18 h | Potency, µM (series often up to 46.1 µM), most hits filed as cytotoxic | 410,000 tested, 0.76% active | AID 588856
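HepG2 CAGA-GFP cells (1000/well, DMEM with 1% FBS) received compound, then TGF-beta at 500 pg/mL final, and were incubated 18 hours at 37 degrees C. Viability was read by CellTiter-Glo luminescence. Media-only wells were set as complete cell-killing and DMSO as no toxicity.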
HT1080 IDH1KD tx: toxicity to HT-1080 IDH1 knockdown cells (counter line). HT-1080 IDH1 knockdown viability, ATP luminescence, 48 h. Potency, µM (highest dose often 46.1 µM), actives largely listed as cytotoxic. 360,000 tested, 2% active. AID 686971
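% activity derives from luminescence (CellTiter-Glo), normalised to DMSO and no-cell wells. HT-1080-IDH1KD cells, 750/well, had 48 h compound exposure at 37 °C.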
S2 tox: reduces viability in counter-screen for ATXN expression inhibitors; S2 cells (HEK-293 line with an ATXN2-luciferase reporter) viability, CellTiter-Fluor protease fluorescence, 24 h; Potency, µM (top dose mostly 56.7 µM), actives largely listed as cytotoxic; 400,000 tested, 0.49% active; note: nearly all actives have a fitted effect of over 40% in size
TGFb SMAD3 inh: TGF-b pathway inhibition | HepG2 CAGA-GFP TGF-b/SMAD3 reporter, GFP fluorescence, 18 h; TGF-beta stimulated, 500 pg/mL final | Potency, µM (doses to about 46.1 µM), actives largely listed as inhibitors | 410,000 tested, 1.2% active | AID 588855; note: nearly all actives have a fitted effect of over 65% in size
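GFP signal (ex488/em500-530) from TGF-beta-stimulated HEPG2 CAGA-GFP cells, 500 pg/mL final, 18 h at 37 degrees C in DMEM plus 1% FBS, normalized to unstimulated and DMSO-stimulated controls.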
HT1080-NT tox: kills 2HG-producing HT-1080-NT fibrosarcoma cells; HT-1080-NT fibrosarcoma viability, CellTiter-Glo ATP luminescence, 48 h; Potency, µM (titrated, usually from 46.1 µM), usual class: cytotoxic; 360,000 tested, 1.6% active;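 note: NT is the 2HG producing partner of a matched IDH1 knockdown line; nearly all actives have a fitted effect of over 55% in size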
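Viability by CellTiter-Glo luminescence after 48 h compound exposure at 37C of HT-1080-NT cells (750/well, RPMI, 5% FBS). % activity scaled between DMSO wells and medium-only wells, then curve-fitted and categorized by curve class.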
TGFb CAGA inh: TGF-b pathway inhibition, cherry-pick retest | shares compounds with TGFb SMAD3 inh | 1,600 tested, 63% active | Potency, µM (doses to about 46.1 µM), hits mostly inhibitors | HepG2 CAGA-GFP TGF-b reporter, GFP fluorescence, 18 h; cells stimulated with TGF-beta, 500 pg/mL; note: nearly all actives have a fitted effect of over 65% in size
HepG2 tox-2: toxic to HepG2 cells in TGF-b counterscreen. shares compounds with TGFb SMAD3 inh. HepG2 CAGA-GFP viability, ATP luminescence, 18 h; cells stimulated with TGF-beta, 500 pg/mL. Potency, µM (titrated, usually from 46.1 µM), actives largely listed as inhibitors. 1,600 tested, 27% active. AID 720535; note: nearly all actives have a fitted effect of over 70% in size
CCL64 TGFb inh: orthogonal confirmation of TGF-b inhibitors in CCL64 cells. shares compounds with TGFb SMAD3 inh. CCL64 CAGA-GFP reporter, TGF-b stimulated, GFP fluorescence, 18 h. Potency, µM (titrated, usually from 46.1 µM), hits mostly inhibitors. 1,600 tested, 41% active; note: nearly all actives have a fitted effect of over 65% in size
TGFb COP inh: TGF-b inhibition validated with COP promoter. shares compounds with TGFb SMAD3 inh. HepG2 COP-GFP TGF-b reporter, GFP fluorescence, 18 h; cells stimulated by added recombinant TGF-beta. Potency, µM (series often up to 46.1 µM), most hits filed as inhibitors. 1,600 tested, 3% active. AID 720537; note: nearly all actives have a fitted effect of over 70% in size
Of the large screens only hits and unclear results are named; the others gave an inactive call (follow-up assays come after a bar, where shown). Calls come from the whole dose curve; as a rule, active = well fitted curve in the direction sought with a large enough effect; inconclusive = small, poorly fitted or top-dose-only effect, or another doubt; inactive = no such curve, though single readings can be large; an effect the other way counts as inactive or inconclusive.

COCCN=C1N[C@@H](c2ccccc2)C(C(=O)OC)=C(C)N1Cc1ccccc1	none
CN(C)CCN(C)C1CN(Cc2ccc(F)cc2)S(=O)(=O)C1 (stereo unspecified)	TGFb SMAD3 inh inconclusive | TGFb CAGA inh inactive | HepG2 tox-2 inactive | CCL64 TGFb inh inactive | TGFb COP inh inactive
CCCn1c(C(C)Nc2nc(-c3ccc(C)cc3)cs2)nc2ccccc21 (stereo unspecified)	HT1080 IDH1KD tx inconclusive, S2 tox inconclusive, TGFb SMAD3 inh 11.2µM | TGFb CAGA inh inconclusive | HepG2 tox-2 inconclusive | CCL64 TGFb inh inconclusive | TGFb COP inh inactive
COc1cc(C=CC(=O)c2ccccc2)cc(OC)c1OC	ATXN2 expr inh inconclusive, HT1080 IDH1KD tx 8.2µM, TGFb SMAD3 inh 10µM, HT1080-NT tox 10.3µM | TGFb CAGA inh 18.4µM | HepG2 tox-2 inconclusive | CCL64 TGFb inh 16.4µM | TGFb COP inh inactive
COc1ccc2c(c1OC)C(=O)OC2Nc1nc(-c2ccc([N+](=O)[O-])cc2)cs1 (stereo unspecified)	none
O=C(/C(=N\Nc1ccc([N+](=O)[O-])cc1)Sc1nnnn1-c1ccccc1)c1ccccc1	HT1080 IDH1KD tx 23µM, TGFb SMAD3 inh 7.9µM, HT1080-NT tox inconclusive | TGFb CAGA inh inconclusive | HepG2 tox-2 23µM | CCL64 TGFb inh 21µM | TGFb COP inh inactive
CCc1ccccc1NC(=O)c1sc(-n2nc(C)c(Cc3ccc4c(c3)OCO4)c2C)nc1C	none (no result: HT1080 IDH1KD tx, HT1080-NT tox)
O=C(COC(=O)c1c2c(nc3ccccc13)/C(=C\c1cccs1)CCC2)Nc1ccccc1	TGFb SMAD3 inh 11.2µM | TGFb CAGA inh inconclusive | HepG2 tox-2 inconclusive | CCL64 TGFb inh inconclusive | TGFb COP inh inactive
Cc1ccc(-n2c3nc(=O)n(C)c(=O)c-3cc3c(Cl)cccc32)c(C)c1	none (no result: HT1080 IDH1KD tx, HT1080-NT tox)
CCOc1ccc(CCN2C(=S)N([C@@H](CC(C)C)CN3CCCC3CN3C(=S)NC[C@@H]3CC(C)C)C[C@@H]2Cc2ccc(O)cc2)cc1 (stereo partly specified)	ATXN2 expr inh inconclusive, S2 tox inconclusive, TGFb SMAD3 inh inconclusive
Cc1ccc(Cl)cc1N1CCN(C(=O)c2cn(C)c3ccc(S(=O)(=O)N4CCC(C)CC4)cc3c2=O)CC1	none (no result: HT1080 IDH1KD tx, HT1080-NT tox)
CC(=O)N1CCc2c(sc(NC(=O)c3ccc([N+](=O)[O-])o3)c2C(N)=O)C1	HT1080 IDH1KD tx 5.8µM, S2 tox 20µM, TGFb SMAD3 inh 3.5µM, HT1080-NT tox 6.5µM (no result: ATXN2 expr inh) | TGFb CAGA inh 4.6µM | HepG2 tox-2 5.8µM | CCL64 TGFb inh inconclusive | TGFb COP inh inconclusive
Nc1ncnc2c1ncn2C1C=C(CO)C(O)C1O (stereo unspecified)	ATXN2 expr inh inconclusive, HepG2 tox-1 10µM, HT1080 IDH1KD tx inconclusive, S2 tox inconclusive, TGFb SMAD3 inh 8.9µM, HT1080-NT tox inconclusive | TGFb CAGA inh inconclusive | HepG2 tox-2 0.13µM | CCL64 TGFb inh inconclusive | TGFb COP inh inactive
